Potency and affinity values are given separately. The source made the active and inactive calls.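 How the source made its calls: active means fitted half-inhibition concentration at or below a set limit, with percent of control there at most 60; inactive means the rest.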
Target: Estrogen receptor beta (Homo sapiens) (UniProt Q92731)
Experiment: blockers of SRC-3 recruitment to ERβ – biochemical, ELISA, streptavidin-HRP readout, orthogonal assay, confirmation (AID 1060)
Conditions: ERbeta-SRC-3 coactivator binding ELISA; series mostly up to 50 µM

Estrogen receptor beta (Homo sapiens), sequence (Q92731 whole entry, looked up): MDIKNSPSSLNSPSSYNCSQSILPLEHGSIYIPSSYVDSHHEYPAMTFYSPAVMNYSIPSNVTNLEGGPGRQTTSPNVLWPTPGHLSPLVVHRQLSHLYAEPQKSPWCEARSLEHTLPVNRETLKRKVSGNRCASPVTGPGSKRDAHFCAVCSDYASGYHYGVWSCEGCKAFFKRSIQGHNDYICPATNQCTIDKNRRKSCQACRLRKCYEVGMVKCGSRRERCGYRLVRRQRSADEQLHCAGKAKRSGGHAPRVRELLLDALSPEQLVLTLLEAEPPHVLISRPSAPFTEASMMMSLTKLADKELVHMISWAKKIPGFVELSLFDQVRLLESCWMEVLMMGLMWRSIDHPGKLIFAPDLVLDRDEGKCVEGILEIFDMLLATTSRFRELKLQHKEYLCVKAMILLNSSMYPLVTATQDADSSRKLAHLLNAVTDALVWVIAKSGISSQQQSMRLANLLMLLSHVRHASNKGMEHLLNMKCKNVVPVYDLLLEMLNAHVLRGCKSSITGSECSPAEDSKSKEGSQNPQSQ

SMILES | outcome
CSc1nc2c(c(=O)[nH]1)C(c1cccs1)C1=C(CCCC1=O)N2 (stereo unspecified) | inactive
CCC(=O)Nc1cccc(NC(C)=O)c1 | inactive
CCc1cc(=O)[nH]c(SCC(=O)Nc2ccc(C(=O)OC)cc2)n1 | inactive
NC(=O)c1cccc2c1C(=O)N(C1CCCCC1)C2 | inactive
Cc1cc(-c2csc(N)n2)c(C)n1C | inactive
COc1ccc2nc(-c3ccco3)c(-c3ccco3)nc2c1 | inactive
CC1CC(C(F)(F)C(F)(F)F)n2nc(C(=O)O)cc2N1 (stereo unspecified) | inactive
Cc1ccc(C(=O)CSC2=C(C#N)C(c3ccco3)CC(=O)N2)c(C)c1 (stereo unspecified) | inactive
CCCNCC1COc2ccccc2O1 (stereo unspecified) | inactive
Cc1sc2ncnc(NCc3ccco3)c2c1C | inactive
COc1ccccc1-c1nnc2sc(-c3cnccn3)nn12 | inactive
O=S(=O)(Nc1ncnc2sc3c(c12)CCC3)c1ccc2ccccc2c1 | inactive
CCC(=O)Nc1ccc(C(=O)Cn2nc(C(=O)O)c3ccccc3c2=O)cc1 | inactive
COc1ccc(CCNC(=O)c2ccc3nc(-c4ccco4)c(-c4ccco4)nc3c2)cc1OC | inactive
Cc1cc(C)cc(OCC(=O)Nc2ccc(N3CCCC3)cc2)c1 | inactive
COc1ccc2c(=O)c3c(=O)n(Cc4ccco4)c(-c4ccco4)nc3oc2c1 | inactive

Source: PubChem BioAssay AID1060 (Emory University Molecular Libraries Screening Center, 2008)
